Compound activity as filed in PubChem.
Hits are enriched below; roughly 21% of the tested compounds scored in any of these assays.
DT40 TDP1 no CPT: qHTS for Inhibitors of human tyrosyl-DNA phosphodiesterase 1 (TDP1): qHTS in cells in absence of CPT. DT40 Tdp1-/- hTDP1 cells, no CPT, ATP luminescence, 48 h. Potency, µM (highest dose often 46.2 µM), for inactives: top-dose activity change, negative = growth inhibition, actives largely listed as inhibitors. 15% of 420,000 active. AID 686978, 2013; note: potency is the fitted concentration of half-maximal effect; % is set by controls: 0 for no effect and ±100 for the full control effect; nearly all actives have a fitted effect of over 55% in size
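Seeded 400 DT40-hTDP1 cells/well (vehicle DMSO, no 20 nM CPT); pinned compounds; ≥48 hr at 37 °C; CellTiter-Glo luminescence as viability measure.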
D3 ag: agonists of human D3 dopamine receptor. D3R DiscoveRx beta-arrestin cells, luminescence, 90 min. max activation, %. 0.58% of 410,000 active. AID 652048; in the data active = max activation above about 30%; note: 0% is about no effect
Target sequence (P35462 whole entry, looked up): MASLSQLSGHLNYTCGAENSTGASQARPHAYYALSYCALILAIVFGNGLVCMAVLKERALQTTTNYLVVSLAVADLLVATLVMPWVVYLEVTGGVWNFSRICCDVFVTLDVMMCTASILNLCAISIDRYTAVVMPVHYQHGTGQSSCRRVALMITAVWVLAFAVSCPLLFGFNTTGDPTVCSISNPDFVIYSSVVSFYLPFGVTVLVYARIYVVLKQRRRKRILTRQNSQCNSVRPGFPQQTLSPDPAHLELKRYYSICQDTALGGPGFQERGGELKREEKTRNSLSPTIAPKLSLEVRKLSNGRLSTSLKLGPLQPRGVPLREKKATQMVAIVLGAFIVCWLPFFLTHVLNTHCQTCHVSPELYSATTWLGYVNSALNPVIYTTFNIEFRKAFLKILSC
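Cells at 1500/well, incubated overnight, then treated with pinned compounds (dopamine as control) for 90 min at 37 degrees C. DiscoveRx reagent added for 30 - 60 minutes at room temperature; luminescence read.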
DRD3 antagonist: antagonists of human D3 dopamine receptor | P35462 | D3R cells, DiscoveRx beta-arrestin luminescence, antagonist mode; hits give low values | max response, negative = inhibition, % | 2.5% of 360,000 active | AID 652054; in the data active = max response below about -50%; inconclusive = no clear call, values can overlap the other calls; note: % is set by controls: 0 for no effect and ±100 for the full control effect
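Cells plated overnight at 1500 cells/well, then exposed to library compounds with dopamine controls for 90 minutes at 37 degrees C. DiscoveRx reagent added for 30–60 minutes at room temperature; luminescence read, quantitative HTS format.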
ClpP mod: qHTS Assay for Activators of ClpP; purified B. subtilis ClpP, FRET peptide cleavage, 20 min; Potency, µM (highest dose often 57.5 µM), for the others: at the top dose activity change, negative = active; 1.9% of 340,000 active; AID 651965, 2013; active = well fitted falling curve with a large enough effect; inconclusive = small, poorly fitted or top-dose-only effect; inactive = no such curve, though single readings can be large or run the other way; note: potency is the fitted concentration of half-maximal effect; the source files actives as falling curves though it sought activators and does not explain the sign; nearly all actives have a fitted effect of over 65% in size
Target sequence (P80244 whole entry, looked up): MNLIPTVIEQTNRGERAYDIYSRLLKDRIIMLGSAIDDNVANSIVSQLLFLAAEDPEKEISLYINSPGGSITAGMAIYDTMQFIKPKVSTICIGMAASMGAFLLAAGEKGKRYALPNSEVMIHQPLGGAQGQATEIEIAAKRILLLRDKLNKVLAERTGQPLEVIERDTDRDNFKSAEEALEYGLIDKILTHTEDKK
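Purified B. subtilis ClpP, 10 microg/mL final in Tris/HCl pH8 with KCl, BSA, glycerol and Tween-20, cleaved an Abz/nitrotyrosine-quenched decapeptide. Fluorescence (ex 320, em 430) was read at 0 and 20 min at room temperature. Delta was normalized to 5.8 microM ADEP and DMSO/no-enzyme controls.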
IL-1B inflam inh: inflammasome signaling inhibition, IL-1 beta readout; THP-1 LPS/ATP IL-1B secretion, AlphaLISA, 16 h; hits give low values; activity change, % at 57.5 µM; 4.7% of 360,000 active; AID 743279; in the data active = activity change below about -50%; inconclusive = mostly about -30% to -49%; note: % is set by controls: 0 for no effect and ±100 for the full control effect
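THP-1 cells pretreated 1 hr with compounds (up to 57.5 uM final), then stimulated with LPS (250 ng/mL final) plus ATP (1.25 mM final); secreted IL-1B measured by AlphaLISA after 16 hr, decreased signal indicating inhibition.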
TDP1 cell CPT: DT40-hTDP1 cell growth loss with CPT | chicken DT40 Tdp1-/-;hTDP1 cells + 20 nM CPT, ATP luminescence, 48 h | Potency, µM (titrated, usually from 46.2 µM), for the others: top-dose activity change, negative = growth inhibition, most hits filed as inhibitors | 12% of 420,000 active | AID 686979; note: potency is the fitted concentration of half-maximal effect; % is set by controls: 0 for no effect and ±100 for the full control effect; nearly all actives have a fitted effect of over 55% in size
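Chicken DT40 Tdp1-/- cells complemented with human TDP1, 400 cells/well, exposed to compounds plus 20 nM camptothecin for at least 48 h at 37 C; viability read as ATP content by CellTiter-Glo luminescence.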
Starred values were filed as active, the others as inactive; ? = inconclusive; . = no result given. Unless noted, calls come from the whole dose curve; as a rule, active = well fitted inhibition curve with a large enough effect; inconclusive = small, poorly fitted or top-dose-only effect; inactive = flat fitted curve, though single readings scatter.

SMILES | DT40 TDP1 no CPT | D3 ag | DRD3 antagonist | ClpP mod | IL-1B inflam inh | TDP1 cell CPT
O=C(OCC(=O)c1c[nH]c2ccccc12)c1cc2ccccc2cc1O | -24% | -3 | -11 | 20µM* | 13 | -16%
CC1CCCCC1NC(=O)c1cccc(S(=O)(=O)N2CCN(C)CC2)c1 (stereo not given) | 1% | -1 | 7 | -5% | 11 | 23%
CCc1ccc(CN2CCC(CO)(CC3CCCCO3)CC2)o1 (stereo not given) | -22% | -30 | ? | . | 27 | 4%
Cc1ccc(CN(Cc2cc3cccc(C)c3[nH]c2=O)C(=S)NCCCN(C)C)cc1 | ? | -9 | -7 | 22µM* | -77* | ?
CCOC(=O)c1sc2nc(C)cc(-c3ccccc3)c2c1N | ? | -2 | -18 | -11% | -1 | ?
COc1ccc(NC(=S)NNc2ccc(S(=O)(=O)Nc3ccccc3C(=O)O)cc2[N+](=O)[O-])cc1 | 1% | -5 | -21 | 1% | -4 | ?
Nc1cc([N+](=O)[O-])ccc1N1C(=O)CCCC1=O | -3% | -1 | -26 | 0% | -5 | -4%
COc1ccc(NC(=O)CSc2nc(C)cs2)c([N+](=O)[O-])c1 | -23% | 1 | 12 | 2% | -13 | -29%
CC(=O)c1ccc(OCCCCOc2ccc(C(C)=O)cc2)cc1 | -25% | 1 | 14 | 1% | 0 | -22%
S=c1ncc2n[nH]nc2[nH]1 | 1% | . | . | 2% | . | 6%
CCOc1ccccc1OCC(=O)Nc1nc2ccccc2[nH]1 | ? | -6 | -16 | . | -4 | -23%
CCOc1ccc(S(=O)(=O)N2CCN(C)CC2)cc1NC(=O)c1ccccc1F | ? | 3 | -7 | . | . | ?
Cc1ccc(SC(C)C(=O)NCc2ccncc2)cc1 (stereo not given) | -6% | -7 | -59* | -5% | 1 | ?
O=c1[nH]c(=S)[nH]c2c1C(C1CCCCC1)OC(C1CCCCC1)C2 (stereo not given) | ? | 6 | ? | 1% | 0 | ?
Nc1[nH]nc2ncc3cc4ccccc4nc3c12 | 9.2µM* | 7 | 10 | . | -95* | 18µM*
Cc1cccc(-n2cc(CNCCN3CCOC3=O)c(-c3cccc(F)c3)n2)c1 | 21µM* | -6 | -12 | . | -57* | ?
Cc1ccc(O)c(Nc2nc3ccccc3c3nncn23)c1 | 9.2µM* | 4 | . | -2% | . | ?
COc1cc(/C=C/C(=O)c2ccc([N+](=O)[O-])o2)ccc1O | 0.52µM* | -31 | -98* | 0% | -60* | 0.92µM*
COc1ccc(S(=O)(=O)N2CCN(c3nc(-c4cccnc4)nc4ccccc34)CC2)cc1 | 8.2µM* | -6 | 0 | -7% | -22 | 18µM*
Cc1nc(NCC2CCCO2)c2oc3ccccc3c2n1 (stereo not given) | -29% | -5 | 5 | -24% | 3 | -28%
Cc1ccc(-n2c(C)nc3c(cnn3-c3ccccc3C)c2=O)cc1F | ? | -14 | . | -1% | . | ?
O=C(c1cc(S(=O)(=O)N2CCN(c3ccccc3)CC2)ccc1Cl)N1CCCCCCC1 | 15µM* | -5 | -20 | 0% | -53* | ?
COc1cccc(-n2cc(C(=O)OCc3ccc(F)c(F)c3)c3ccccc3c2=O)c1 | ? | 3 | . | -7% | . | ?
CCOc1ccc(-n2cc(-c3ccccc3)c3c(NC4CCCC4)ncnc32)cc1 | 13µM* | 0 | . | 11µM* | . | 15µM*
CC(C)OCCCNC(=O)CCC(=O)NNc1nc2ccccc2c2nc(-c3ccccc3)nn12 | ? | 0 | -8 | -1% | -22 | -79%
SMILES | DT40 TDP1 no CPT | D3 ag | DRD3 antagonist | ClpP mod | IL-1B inflam inh | TDP1 cell CPT
O=C(NCc1ccccc1F)c1ccc2c(c1)OCCO2 | 7% | 4 | 15 | 0% | 2 | 2%
CCC1CCCCN1C(=O)Cn1c(=O)oc2cc(S(=O)(=O)N3CCCCC3)ccc21 (stereo not given) | -26% | 6 | . | 1% | . | -26%
CCCCN(C(C)=O)c1c(CC)nc2ccc(C(=O)NCCOc3ccc(OC)cc3)cn12 | 13µM* | 2 | 0 | -4% | -5 | ?
COc1cccc(C(C(=O)NC2CCCC2)N2CCN(c3ncccc3C#N)CC2)c1OC (stereo not given) | 16µM* | -8 | -5 | 1% | -12 | ?
CCOC(=O)C1CCC(CN(Cc2c(Cl)cccc2Cl)S(=O)(=O)c2ccc(F)c(C)c2)CC1 (stereo not given) | ? | 5 | . | -1% | . | ?
Oc1ccc(/C=N/Nc2cc(N3CCOCC3)nc(N3CCOCC3)n2)cc1 | 21µM* | -12 | -28 | -9% | ? | 16µM*
Cc1cccc(CNC(=O)C2CCN(S(=O)(=O)c3ccc4c(c3)CCCN4C(=O)C3CCC3)CC2)c1 | 8.2µM* | -3 | . | 1% | . | 13µM*
Cc1cc(C(=O)COc2cccnc2[N+](=O)[O-])c(C)n1Cc1ccco1 | 26µM* | 4 | -3 | 1% | 5 | ?
O=C(NCc1cccs1)C1CCCN(c2ncccn2)C1 (stereo not given) | -2% | -3 | -2 | ? | 6 | -21%
Cc1c(/C(O)=C2\C(=O)C(=O)N(CCCN(C)C)C2c2ccco2)cnn1-c1ccccc1 (stereo not given) | 0% | -5 | 7 | . | -9 | -10%
Cc1ccccc1OCCNCC(C)O (stereo not given) | -4% | -12 | -57* | . | -4 | -2%
Cc1ccc(-c2nc(CSCC(=O)N3CCN(c4ccccn4)CC3)c(C)o2)cc1 | 21µM* | 2 | -7 | -23% | -16 | 18µM*
CN(CC(=O)NCc1ccccc1)CC(=O)Nc1ccc(Cl)c(C(F)(F)F)c1 | 18µM* | 6 | 6 | 1% | -11 | 15µM*
CCCc1ccc(OCc2ccc(C(=O)N3CCCC3)o2)cc1 | 21µM* | 25 | 16 | . | 19 | ?
CC1CCN(C(c2ccccc2)c2sc3nc(-c4ccco4)nn3c2O)CC1 (stereo not given) | ? | -13 | . | -2% | . | ?
COc1ccccc1CC(=O)Nc1nc(-c2ccc(F)c(F)c2)cs1 | ? | 22 | 11 | . | ? | ?
COc1cc(NC(=O)c2n[nH]c(=O)c3ccccc23)cc(OC)c1 | -6% | -2 | -18 | -3% | -6 | -11%
CCOC(=O)c1c(NC(=O)COC(=O)c2cccc([N+](=O)[O-])c2)sc(C(=O)N(C)C)c1C | -1% | 8 | 62 | 1% | -4 | -4%
